# Screen size: about 2,200 compounds; about 1,200 (55%) were called active. Cut-off not given; nearly all actives show IC50 up to about 92 µM. The set was probably picked from earlier hits. The list shows a part of the results.
# Assay: counter assay for TAg ATPase ADP read-out – biochemical, ADP-Hunter, fluorescence, counter-screen (AID 2501);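 further: purified T antigen ATPase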;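 on inhibition: 0% = enzyme with vehicle and 100% = reference inhibitor wells; higher means more inhibition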
# Details: series mostly up to 100 µM
Structure (SMILES),IC50,inhibition
Cc1ccccc1NC(=O)c1cc(N)ccc1N1CCCCC1,5.41 µM (active),
Cc1ccc2nc(-c3ccccn3)c(NC3CCCC3)n2c1,10.1 µM (active),
O=c1c(C(c2c(O)nc3n(c2=O)CCS3)c2cccc3ccccc23)c(O)nc2n1CCS2,20.9 µM (active),
COc1cc(/C=N/Nc2nc(=O)[nH]nc2C)ccc1O,6.46 µM (active),
COc1ccc(C(C)=O)cc1COC(=O)CCNS(=O)(=O)c1ccc(C(C)=O)cc1,inactive,
O=C(/C=C/c1ccc(O)c(O)c1)c1ccccc1O,6.57 µM (active),
O=C(O)COc1ccccc1C(Nc1cccnc1)c1cc(Cl)c2cccnc2c1O (configuration not stated),inactive,
CCN(c1ccc(NC(=O)CN2C(=O)NC3(CCOc4ccccc43)C2=O)cc1)C(C)C (configuration not stated),11.1 µM (active),
CCNc1nc(NCC)nc(N/N=C/c2ccc(O)c(OC)c2)n1,5.21 µM (active),
CCOc1ccc(/C=N/NC(=O)CSc2ccccn2)cc1O,2.66 µM (active),
N#CC1(NC(=O)COC(=O)c2cc(O)c3ccccc3c2O)CCCCC1,inactive,
Cc1ccc(C(C)NC(=S)NCc2ccc(F)cc2)cc1C (configuration not stated),33.9 µM (active),
CCN1C(=O)C2(C(C(=O)c3cc4ccccc4o3)=C(O)C(=O)N2CCCN(C)C)c2ccccc21 (configuration not stated),31.5 µM (active),
Cc1ccc2c(c1)NC(=O)c1cccnc1N2,4.54 µM (active),
Oc1ccc(/C=N/NC(=S)NCCN2CCOCC2)c(O)c1,4.25 µM (active),
CC(Cc1ccc(O)c(O)c1)C(C)Cc1ccc(O)c(O)c1 (configuration not stated),22.3 µM (active),
COc1ccccc1CNC(=O)COC(=O)c1c(C)nn(-c2ccccc2)c1Cl,inactive,
Nc1ccc(O)c(C(=O)O)c1,8.29 µM (active),
C=CCn1c(SCC(=O)NCC2CCCO2)nc2scc(-c3ccco3)c2c1=O (configuration not stated),inactive,
C=CCc1ccc(OCCN2CCc3ccccc3C2)c(OC)c1,inactive,
O=C(CCc1ccc(O)c(O)c1)N/N=C/c1cc2c(cc1[N+](=O)[O-])OCO2,inactive,
COc1cc(-c2cc(=O)c3c(O)c(OC)c(OC)c(O)c3o2)ccc1O,inactive,

Structure (SMILES),IC50,inhibition
N#C/C(=C\c1ccc(N2CCOCC2)o1)C(=O)Nc1ccc(O)cc1,1.66 µM (active),
COc1ccccc1N1CSC2=C(C#N)C(c3ccc(SC)cc3)CC(=O)N2C1 (configuration not stated),27.8 µM (active),
COc1cc(/C=C2/C(=N)N3C(=NC2=O)SN=C3S(C)(=O)=O)ccc1OS(=O)(=O)c1ccc(C)cc1,inactive,
O=C(COc1ncnc2sccc12)N1CCN(c2ccccc2)CC1,inactive,
CN(C)c1ccc(NC(=O)CN2CCC(N3CCCCC3)CC2)cc1,6.64 µM (active),
Cc1sc(NC(=O)C2C3CCC(O3)C2C(=O)O)c(C(=O)OC(C)C)c1-c1ccc(Cl)cc1 (configuration not stated),inactive,
COc1ccc(NS(=O)(=O)c2ccc3c(c2)[C@H]2C=CC[C@H]2[C@@H](c2ccc(C(=O)O)cc2)N3)cc1,inactive,
COc1cc(/C=N/NC(=O)c2ccncc2)ccc1O,3.56 µM (active),
C#CCOCCOCCOCCNc1nc(N2CCN(C(=O)CCCCCCCCCCNC(=O)[C@H]([C@@H](C)CC)n3cc(CCCCN=C(N)N)nn3)CC2)nc(N2CCN(C(=O)CCCCCCCCCCNC(=O)[C@H]([C@@H](C)CC)n3cc(CCCCN=C(N)N)nn3)CC2)n1,inactive,
CC(C)(C)c1ccc(OCC(O)CS(=O)(=O)c2ccccn2)cc1 (configuration not stated),inactive,
Cc1cccc(C(=O)Nc2ccc(C(=O)N/N=C/c3ccc4c(c3)OCO4)cc2)c1,inactive,
O=C(CN1C(=O)/C(=C\c2ccco2)SC1=S)Nc1ccc(O)cc1C(=O)O,inactive,
CCOC(=O)c1c(NC(=O)c2ccc(S(=O)(=O)N(C)CC3CCCO3)cc2)sc2c1CC(C)(C)NC2(C)C (configuration not stated),inactive,
COc1cc(/C=N/n2c(-c3n[nH]c4c3CCC4)n[nH]c2=S)cc(OC)c1O,8.78 µM (active),
COc1ccc(NC(=O)CSc2nc(NS(=O)(=O)c3ccc(C)cc3)cc(=O)[nH]2)cc1,inactive,
CN(C)CCN(C(=O)c1ccccc1Cl)c1nc2c(Cl)cccc2s1,,11% [at 50 µM] (inactive)
O=C(CCC1CCCCC1)Nc1ccccc1C(=O)N1CCOCC1,inactive,
COc1cc(NS(=O)(=O)c2ccc(NC(=S)NC(=O)/C=C/c3ccco3)cc2)ncn1,inactive,
Oc1cc(O)c2c(c1)O[C@H](c1ccc(O)c(O)c1)[C@@H](O)C2,11.9 µM (active),
O=C(CCOc1ccccc1)N1CCN(c2ccc(O)cc2)CC1,3.56 µM (active),
CCS(=O)(=O)C1=NN2C(=N)/C(=C\c3ccc(SCc4ccco4)o3)C(=O)N=C2S1,inactive,
CN1CCC(=C(c2ccccc2)c2ccc(Br)cc2)CC1,inactive,

Structure (SMILES),IC50,inhibition
C=CCOc1c(CNc2ccc3[nH]c(=O)[nH]c3c2)cccc1OC,3.28 µM (active),
O=S(=O)(O)c1cccc2cccc(Nc3ccccc3)c12,19.5 µM (active),
Nc1cc(C(=O)O)c(N)c2c1C(=O)c1ccccc1C2=O,14.7 µM (active),
CCCCn1c(N)c(N(CCOC)C(=O)c2cccc(S(=O)(=O)N(C)c3ccccc3)c2)c(=O)[nH]c1=O,inactive,
COc1cc(/C=N/NC(=O)c2c(-c3ccccc3)noc2C)ccc1O,4.78 µM (active),
O=C(NCc1ccco1)Nc1cccs1,inactive,
CN1CCc2cccc3c2[C@H]1Cc1ccc(O)c(O)c1-3,inactive,
COc1ccc(N2CSC3=C(C#N)C(c4cc(OC)c(OC)cc4OC)CC(=O)N3C2)c(OC)c1 (configuration not stated),78.4 µM (active),
CCN(CC)c1ccc(/C=N/O)cc1,4.69 µM (active),
COc1cc(/C=N\NC(=O)CNC(=O)c2cccc([N+](=O)[O-])c2)ccc1O,2.18 µM (active),
C/C(=N\NC(=O)CSc1nc2ccccc2o1)c1ccc(O)cc1,6.4 µM (active),
CCOC(=O)C1=C(C)N(c2ccccc2)C(=O)/C1=C\c1ccc(O)c(OC)c1,inactive,
Cc1c(Br)c(=O)oc2c(Br)c(O)c(O)cc12,25.2 µM (active),
Cc1occc1-c1nnc(SCC(=O)Nc2ccc(F)cc2)n1Cc1ccccc1,inactive,
CN1CSC2=C(C#N)C(c3cccc(OCc4ccccc4)c3)CC(=O)N2C1 (configuration not stated),21.8 µM (active),
CN(C)c1ccc(NC2=C([N+](=O)[O-])CS(=O)(=O)C2)cc1,3.14 µM (active),
Cc1ccc(C)n1Cc1ccc(C(=O)O)cc1,inactive,
Nc1c(-c2ccccc2)c(CN2CCOCC2)nn1-c1ccc(F)cc1,inactive,
COc1ccc(N2C(=O)/C(=C\c3ccco3)N=C2SCC(=O)NC(C)C)cc1Cl,inactive,
O=C(c1ccc(CNS(=O)(=O)c2ccccc2)cc1)N1CCN(Cc2ccccc2)CC1,inactive,
COC(=O)Cc1cc(=O)n(-c2nc3ccccc3s2)[nH]1,inactive,
COCCNC(=O)C(=O)Nc1ccc(Cl)cc1C,inactive,

Structure (SMILES),IC50,inhibition
COC(C(=O)N/N=C(\C)CC(=O)Nc1ccc(N(C)C)cc1)c1ccccc1 (configuration not stated),6.98 µM (active),
Cc1ccc(S(=O)(=O)Nc2cc(NC(=O)CN3CCOCC3)ccc2Cl)cc1,inactive,
O=C(COc1cccnc1[N+](=O)[O-])c1ccc(Cl)s1,39.2 µM (active),
S=c1[nH]nc(NCCCN2CCOCC2)s1,52.3 µM (active),
Cc1c(/C=N/NC(=O)c2ccc(O)cc2)c2ccccn2c1C(=O)c1ccc(F)cc1,inactive,
CCN(CC)c1ccc(NC(=O)CSc2nnc3nc(C)cc(C)n23)cc1,2.92 µM (active),
CN=c1scc(C)n1/N=C/c1ccc(O)cc1O,3.58 µM (active),
C=CCN1C(=O)/C(=C\C(C)=C\c2ccccc2)SC1=S,inactive,
CCN(CC)c1ccc(NC(=O)c2cnn(CC)c2)cc1,4.27 µM (active),
COc1cc(OC)c2c(c1O)OC(c1ccccc1)CC2=O (configuration not stated),inactive,
N/C(=N\N=C\c1ccc(O)c(O)c1)c1nonc1N,14 µM (active),
COc1ccc(C(=O)CCNc2ccc(C)c(Cl)c2)cc1,inactive,
O=C(O)/C=C/C(=O)Nc1ccc(Cl)cc1C(=O)c1ccccc1,inactive,
Oc1ccc(O)c(-c2cnns2)c1,28.1 µM (active),
CCOC(=O)CN(C(=O)CSc1nnc2c(n1)[nH]c1ccccc12)c1ccccc1,inactive,
CC(C(=O)Nc1ccccc1Cl)N(c1ccccc1)S(C)(=O)=O (configuration not stated),inactive,
Oc1ccc(N=Cc2cc(Br)c(N3CCOCC3)o2)cc1,8.18 µM (active),
O=C(O)c1ccc(-n2nc(-c3ccccc3)c3ccccc3c2=O)cc1,inactive,
O=C(Cn1c(=O)n(Cc2ccco2)c(=O)c2c3c(sc21)CCCCC3)Nc1ccccc1,inactive,
COc1ccc(NC(=O)N2CCCC(C(=O)Nc3cccc(C)c3C)C2)cc1 (configuration not stated),inactive,
OCCNc1nc(Nc2ccc(O)cc2)nc2ccccc12,2.57 µM (active),
CC1OC(OCC2OC(Oc3c(-c4ccc(O)cc4)oc4cc(O)cc(O)c4c3=O)C(O)C(O)C2O)C(O)C(O)C1O (configuration not stated),30.9 µM (active),

Structure (SMILES),IC50,inhibition
O=C(NC(=S)Nc1cccc(S(=O)(=O)NC2=NCCC2)c1)c1cc(-c2ccco2)nc2ccccc12,inactive,
CCc1c(C(=O)c2ccc(Cl)cc2)oc2c(C)c3oc(=O)cc(C)c3cc12,inactive,
CC(=O)Nc1sc(N/N=C\c2ccco2)nc1-c1cccs1,74 µM (active),
CCOC(=O)Cn1c(=O)oc2cc(S(=O)(=O)NCCC(C)C)ccc21,inactive,
O=C1CCN(Cc2ccc(O)cc2)CCN1[C@H](CO)Cc1ccccc1,inactive,
O=C(O)c1ccccc1NS(=O)(=O)c1cccc(-n2sc3ccccc3c2=O)c1,9.24 µM (active),
COc1ccc(C2=CC3=C(Br)C(=O)C(C)(OC(=O)c4cccs4)C(=O)C3=CO2)cc1 (configuration not stated),inactive,
COc1cc(/C=N\Nc2cc(=O)n(C)c(=O)n2C)ccc1O,4.97 µM (active),
Cc1ccc(/C(O)=C2/C(=O)C(=O)OC2c2ccc(Cl)cc2)cc1 (configuration not stated),inactive,
Cc1ccn2cc(-c3ccc(O)c(O)c3)nc2c1,7.1 µM (active),
Oc1ccc(/C=N/Nc2ccc(C(F)(F)F)cn2)cc1O,5.59 µM (active),
CC(C)(C)c1ccc(-c2nc(O)c(CC(=O)O)s2)cc1,inactive,
Cc1nc2ncccn2c1-c1csc(Nc2ccc(N(C)C)cc2)n1,7.2 µM (active),
O=C([C@H](Cc1ccccc1)NS(=O)(=O)c1ccc(Cl)cc1)N1CC[C@@]2(O)CCCC[C@H]2C1,18.9 µM (active),
Cc1cccc(/C=N/n2c(-c3ccncc3)n[nH]c2=S)c1,88.6 µM (active),
OCCC1CN(Cc2cccn2-c2ncccn2)CCN1CCc1ccccc1 (configuration not stated),inactive,
Oc1ccc2[nH]ccc2c1,2.23 µM (active),
CCCCSc1cc(C)nc(N)n1,inactive,
Nc1cccc2nsnc12,11 µM (active),

# Reference: PubChem BioAssay AID2501 (Southern Research Specialized Biocontainment Screening …, 2010)
